Assay: probe aNOTCH2 binding on compound microarray – biochemical, small-molecule microarray, 635/667 nm fluorescence, primary screen (AID 1121);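 also: score merges feature fluorescence read at 667 nm with its signal to noise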
Details: higher = more signal
In the case of CC(C)=CCN[C@H](CO)c1ccccc1, the composite z-score was -0.14.
Compound CCCC#C[Si](O[C@H](CC)c1cn(Cc2cccc(Cl)c2)nn1)(C(C)C)C(C)C has a composite z-score of -0.179.
C=CCOC(=O)[C@H]1[C@@H]2C(=O)O[C@@H](c3ccccc3)[C@@H](c3ccccc3)N2[C@@H](c2ccc(OCCOC(=O)[C@H]3C[C@H]4C(=O)N[C@@H](CCCCNC(C)=O)C(=O)N4[C@H]3c3cccc(OCCO)c3)cc2)[C@]12C(=O)Nc1ccccc12 gave a composite z-score of -0.114.
In the case of C=C(COC)/C(=C/C[C@@H](OC(=O)c1ccncc1)c1ccc(CO)o1)c1cc(C(=O)OC)ccc1OC, the composite z-score was -0.104.
Compound CC(C)C(=C=CC[C@@H](O)c1ccc(OCCO)cc1)C[C@@H](O)COCc1ccccc1 has a composite z-score of -0.105.
CCCCCCc1nc(-c2cc(C)c(OC)c(C)c2)cc2c1[Si](C(C)C)(C(C)C)OC2 gave a composite z-score of -0.113.
For COc1cc2c(cc1O)C(C1CC1)N(Cc1sc3ccccc3c1Cl)CC2 (stereo unspecified), the composite z-score was -0.0984.
COCCOC(=O)N1C(=O)[C@@]2(c3cc(C#CCC(C(=O)OC)C(=O)OC)ccc31)[C@H](C(=O)N1CCN(c3ncccn3)CC1)[C@H]1C(=O)O[C@H](c3ccccc3)[C@H](c3ccccc3)N1[C@@H]2c1ccccc1OCCO showed a composite z-score of -0.147.
C[C@H]1NC(=O)[C@@]23C(=O)N[C@@H](Cc4ccccc4)C2[C@H](C)[C@@]2(C)O[C@H]2C3/C=C/C/C=C\CNC(=O)[C@@H]2CCCN2C1=O (stereo partly specified) showed a composite z-score of -0.14.
Work on CCOC(=O)C[C@H]1[C@H](OC(=O)c2ccc(C(=O)c3ccccc3)cc2)[C@@H](NC(=O)c2ccc3ccccc3n2)c2cc(OCCCO)ccc2N1C(=O)c1ccccc1 yielded a composite z-score of -0.0646.
In the case of CCCC[C@@H]1C[C@H]1[C@@H](NC(=O)c1cccs1)c1ccc(-c2ccccc2)cc1, the composite z-score was -0.14.
Work on COC(=O)[C@@]1(Cc2ccc(OC)cc2)[C@H]2c3cc(C(=O)N4CCCC4)n(Cc4ccc(O)c(OC)c4)c3C[C@H]2CN1C(=O)c1ccccc1 yielded a composite z-score of 0.437.
Compound [N-]=[N+]=NCc1ccccc1C[C@]1(C(N)=O)COC(c2ccc(OCCCO)cc2)=N1 has a composite z-score of 0.106.
Compound C=C(COC)C(=O)CC[C@@H](OC(C)=O)c1ccc(CO)o1 has a composite z-score of 0.169.
Work on O=C1c2ccccc2[C@](Cc2ccccc2I)(C(=O)NCCN2CCOCC2)[C@H](c2ccc(CO)cc2)N1Cc1ccccc1Cl yielded a composite z-score of 0.385.
COCCCNC(=O)[C@]1(CCC(=O)OC(C)(C)C)N=C(c2ccc(OCCCO)cc2)O[C@@H]1c1ccccc1CN=[N+]=[N-] gave a composite z-score of -0.0411.
C=CCNC(=O)[C@@H]1[C@H]2C(=O)O[C@H](c3ccccc3)[C@H](c3ccccc3)N2[C@H](c2ccc(OCCO)cc2)[C@@]12C(=O)Nc1ccc(C#CCC(C(=O)OC)C(=O)OC)cc12 showed a composite z-score of 0.0302.
For COc1cc2c(cc1OC)CN(C(=O)[C@@H]1[C@H]3C(=O)O[C@H](c4ccccc4)[C@H](c4ccccc4)N3[C@H](c3ccccc3OCCO)[C@@]13C(=O)Nc1ccc(C#CCCO)cc13)CC2, the composite z-score was -0.0878.
With C=CCC(OC(C)=O)[C@@H]1[C@@H](N(Cc2cc3ccccc3o2)C(=O)c2cccc3ccccc23)c2cc(OCCCO)ccc2N1C(=O)c1ccc(-c2ccccc2)cc1 (stereo partly specified) the composite z-score was -0.113.
COC(=O)[C@@]1(Cc2ccc(F)cc2)[C@H]2c3cc(C(=O)N4CCCC4)n(CCCNc4ncc(C(F)(F)F)cc4Cl)c3C[C@H]2CN1C(=O)c1ccccc1 showed a composite z-score of 0.362.
CC(C)N1C(=O)c2ccccc2[C@](C)(C(=O)NCCN2CCOCC2)[C@@H]1c1ccc(CO)cc1 gave a composite z-score of -0.195.
CC(C)C(=C=CC[C@@H](O)c1ccc(OCCO)cc1)C[C@@H](O)c1ccccn1 gave a composite z-score of -0.13.
CO[C@H]1O[C@H](CO)[C@@H](OC(=O)Nc2ccc(Oc3ccccc3)cc2)[C@H](OC(=O)Nc2ccc3c(c2)OCO3)[C@H]1OC(=O)Nc1ccc2c(c1)OCO2 gave a composite z-score of 0.0976.
Compound C=CCOC(=O)[C@H]1[C@@H]2C(=O)O[C@@H](c3ccccc3)[C@@H](c3ccccc3)N2[C@@H](c2ccc(OCCOC(=O)[C@@H]3C[C@@H]4C(=O)N[C@@H](CC(C)C)C(=O)N4[C@@H]3c3ccc(O)cc3)cc2)[C@]12C(=O)Nc1ccccc12 has a composite z-score of -0.0631.
Work on O=C(c1ccccc1)N1C(=O)[C@]2(COC(c3ccc(OCCCO)cc3)=N2)Cc2ccccc21 yielded a composite z-score of -0.0249.
In the case of CCCc1cc2c(n1Cc1cc(F)cc(F)c1)C(C)C1CN(C(=O)c3ccccc3)C(C)(C(=O)OC)C21 (stereo unspecified), the composite z-score was 0.341.
O=C(c1ccccc1)N1C(=O)[C@@]2(Cc3ccccc31)N=C(c1ccc(OCCCO)cc1)O[C@H]2c1ccccc1 showed a composite z-score of 0.14.
CO[C@H]1O[C@H](CO)[C@@H](OC(=O)Nc2ccccc2)[C@H](OC(=O)Nc2ccccc2)[C@@H]1OC(=O)Nc1ccccc1 gave a composite z-score of -0.0847.
In the case of COc1ccc(CCNC(=O)[C@@]2(Sc3ccc(C)cc3)CC(=O)N(C3Cc4ccccc4C3)[C@@H]2c2ccc(CO)cc2I)cc1, the composite z-score was -0.192.
Work on CCCCCN1CC=CC23O[C@@H]4C=CCCOC(=O)C4[C@H]2C(=O)N(CCCCCO)[C@@H]3C1=O (stereo partly specified) yielded a composite z-score of -0.142.
In the case of COc1cc2c(cc1OC)CN(C(=O)[C@H]1[C@@H]3C(=O)O[C@@H](c4ccccc4)[C@@H](c4ccccc4)N3[C@@H](c3ccc(O)cc3)[C@]13C(=O)Nc1ccc(C#CCCO)cc13)CC2, the composite z-score was -0.0474.
For CN1C=C(C(=O)OCCS(C)(=O)=O)C(C(=O)OCCS(C)(=O)=O)=CC(c2ccc(CO)cc2)=CC1C1CC1 (stereo unspecified), the composite z-score was -0.133.
Compound C=C[C@H](CO[Si](CC)(CC)CC)N(Cc1ccc(OC(C)=O)c(OC)c1)S(=O)(=O)c1ccc(Br)cc1 has a composite z-score of 0.0727.
C[N+](C)(C)CCCCCCNC(=O)[C@@H]1C[C@@H]2C(=O)N[C@@H](Cc3ccccc3)C(=O)N2[C@@H]1c1cccc(OCCO)c1 showed a composite z-score of -0.132.
NC(=O)[C@@H]1[C@H]2C(=O)O[C@H](c3ccccc3)[C@H](c3ccccc3)N2[C@H](c2ccc(O)cc2)[C@@]12C(=O)Nc1ccccc12 showed a composite z-score of -0.155.
C=C(CCCC)/C(=C/C[C@@H](OC(C)=O)c1ccc(OCCO)cc1)c1cnc2ccccc2c1 showed a composite z-score of -0.0942.
